Bioassay records as filed in PubChem BioAssay.
AmpC detergent = AmpC beta-lactamase inhibition with detergent present. AmpC hydrolysis of nitrocefin, absorbance 480 nm, 0.01% Triton. Potency, µM (doses to about 114 µM), without a hit: at the highest dose activity change, negative = inhibition, usual class: inhibitors. hit rate 0.041% among 370,000. AID 485294;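 further: 0% = no-compound wells and -100% = no-enzyme wells; nearly all actives have a fitted effect of over 25% in size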
Target sequence (P00811 whole entry, looked up): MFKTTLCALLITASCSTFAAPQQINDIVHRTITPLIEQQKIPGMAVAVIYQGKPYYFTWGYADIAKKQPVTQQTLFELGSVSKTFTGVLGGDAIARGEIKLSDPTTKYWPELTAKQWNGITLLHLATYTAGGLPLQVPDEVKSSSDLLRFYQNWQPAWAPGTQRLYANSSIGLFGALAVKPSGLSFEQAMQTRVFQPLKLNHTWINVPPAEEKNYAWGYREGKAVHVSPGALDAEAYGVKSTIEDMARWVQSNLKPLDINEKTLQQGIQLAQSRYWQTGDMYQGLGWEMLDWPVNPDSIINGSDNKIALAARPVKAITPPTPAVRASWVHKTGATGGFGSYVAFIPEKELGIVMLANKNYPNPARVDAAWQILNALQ
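AmpC (5.3 nM in the dispensed reagent) in 20 mM phosphate pH 7.0 with 0.01% (detergent screen) or 0.0001% Triton X-100 was preincubated with compounds for 15 min at room temperature. Nitrocefin was then added from an 800 uM solution, and hydrolysis was followed at 480 nm.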
Sm TGR block = blocks Schistosoma mansoni thioredoxin glutathione reductase; Q962Y6; purified TGR, DTNB reduction, TNB absorbance 405 nm; Potency, µM (highest dose often 114 µM), for the others: top-dose activity change, negative = inhibition, actives largely listed as inhibitors; hit rate 3% among 360,000; AID 485364; further: nearly all actives have a fitted effect of over 60% in size
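Kinetic colorimetric format: TGR-catalysed, NADPH-driven DTNB reduction monitored via TNB absorbance. Enzyme dispensed at 20 nM; compound exposure 15 min at room temperature before reaction start.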
AmpC inh no detg = inhibitors of E. coli AmpC beta-lactamase without detergent. Potency, µM (doses to about 57.1 µM), inactives show top-dose activity change, negative = inhibition, usual class: inhibitors. AmpC nitrocefin hydrolysis, absorbance 480 nm, 0.0001% Triton. P00811. AID 485341. hit rate 0.52% among 330,000;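 further: plate controls were no compound for no effect and no enzyme for full effect; nearly all actives have a fitted effect of over 20% in size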
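AmpC (5.3 nM in the dispensed reagent) in 20 mM phosphate pH 7.0 with 0.01% (detergent screen) or 0.0001% Triton X-100 was preincubated with compounds for 15 min at room temperature. Nitrocefin was then added from an 800 uM solution, and hydrolysis was followed at 480 nm.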
The depositor's hits bear a star; ? = inconclusive; nt = no result shown; [ ] = another dose, or the depositor's remark. A selection: hits, their analogues and other compounds. The true share with any hit is near 3.3%. The call rests on the fitted dose curve; in most records, active means well fitted curve in the direction sought with a large enough effect; inconclusive means small, poorly fitted or top-dose-only effect, or another doubt; inactive means no such curve, though single readings can be large; an effect the other way counts as inactive or inconclusive. Unless noted, on the % scale 0 is the no-effect control and ±100 the full control effect; potency means the concentration at half of the fitted maximal effect.

SMILES | AmpC detergent | Sm TGR block | AmpC inh no detg
CC(=O)CSc1nnc2[nH]c(=O)cc(N)n12 | 3% | 10% | nt
COc1ccc(S(=O)(=O)n2nc(OC(=O)c3ccccc3Br)cc2N)cc1 | ? | ? | -59%
CN(Cc1c(C(=O)N/N=C/c2ccccc2)nnn1-c1nonc1N)c1ccccc1 | -14% | -10% | -43%
O=C(O)c1cccc2c1C(=O)c1ccccc1C2=O | -16% | -7% | -18%
CCCN(CC(=O)Nc1ccccc1C)C(=O)c1ccc(-c2ccc([N+](=O)[O-])cc2)o1 | 3% | 6.3µM* | -7%
O=C(CCN1C(=O)/C(=C/c2ccc(Cl)cc2)SC1=S)Nc1cccc(C(=O)O)c1 | 1% | -7% | -30%
O=C(O)CCN1C(=O)/C(=C/c2ccc(-c3nc4ccccc4s3)o2)SC1=S | -3% | -32% | -31%
Cc1[nH]c2ccccc2c1C(Nc1nccs1)c1ccncc1 (configuration not stated) | 7% | 40µM* | -18%
CC(=O)c1ccc(NC(=S)NC(=O)/C=C/c2ccco2)cc1 | ? | 20µM* | -42%
C/C=C\C=C\C(=O)N1CC2(CC(c3cccc(NC(=O)CC(c4ccccc4)c4ccccc4)c3)=NO2)C[C@H]1C(N)=O (some centres not stated) | -7% | 7.1µM* | 166%
COc1ccccc1CCNC(=O)C(=O)NCC(c1cccs1)S(=O)(=O)c1ccc(F)cc1 (configuration not stated) | -1% | -1% | nt
O=C(C[n+]1cccc(NC(=O)c2ccccc2)c1)c1cccc([N+](=O)[O-])c1 | -3% | -6% | -33%
CC(=O)C(Cc1ccccc1)NC(=O)CCl (configuration not stated) | -3% | ? | 42%
O=C(Cn1nc(CNc2ccc(Cl)cc2)[n+]2c1CCCCC2)c1ccc(Br)cc1 | 2% | -10% | 185%
C/C(=N/NS(=O)(=O)c1ccc(Br)cc1)c1c[nH]c2ccccc12 | -3% | 40µM* | -50%
CCCN1C(=O)C(Cc2nc3ccccc3c(=O)n2CC)c2ccccc21 (configuration not stated) | 19% | 0% | nt
O=C1S/C(=C\c2cccs2)C(=O)N1c1ccc(O)cc1 | -2% | 0% | -55%
COc1cc2ccc(=O)oc2c(CC=C(C)C)c1OC | 6% | -7% | -20%
CCOc1ccc(C(=O)c2oc3ccccc3c2NC(=O)Cc2coc3ccc(CC)cc23)cc1 | 12% | 6% | nt
CCS(=O)(=O)CCSc1nc2ccccc2s1 | -8% | 0% | -4%
COc1ccc(C(O)(CCN2CCCCC2)C2CCCCC2)cc1 (configuration not stated) | ? | 1.4µM* | 10%
COc1ccc(NC(=O)CSc2nc(C)cc(C)c2C(=O)Nc2cccc(C)c2)cc1 | -6% | -5% | nt
CC(=O)N1CCCC1c1nc2ccccc2n1Cc1c(F)cccc1Cl (configuration not stated) | -1% | 2% | nt
COC(=O)c1ccccc1NC(=O)NCc1ccccc1 | -6% | 3% | -28%
Cc1cccc(NC(=O)CN2C(=O)N/C(=C/c3cc(C)n(C)c3C)C2=O)c1 | -6% | 25µM* | 0%
SMILES | AmpC detergent | Sm TGR block | AmpC inh no detg
Cc1ccc(CNC(=O)C2CCCN(S(=O)(=O)c3ccc4c(c3)oc(=O)n4C)C2)cc1 (configuration not stated) | 5% | 9% | nt
CCc1ccccc1NC(=O)Cn1nc(C)c2nn(-c3ccc(Cl)cc3)c(C)c2c1=O | 18% | 1% | nt
Cc1ccc(CN2C(=O)N/C(=C\c3ccc(-c4ccc(C(=O)O)cc4C)o3)C2=O)cc1 | 1% | -4% | -33%
Cc1cccc(-n2ncc(C(=O)NCc3ccccn3)c2C2CCN(C(=O)OC(C)(C)C)CC2)c1 | 25% | 5% | nt
Cc1cccc(OCC(=O)NNC(=O)CCCCC(=O)NNC(=O)COc2cccc(C)c2)c1 | 1% | -3% | -3%
Cc1ccc2ncc(C(=O)NC(C)c3ccccc3)c(=O)n2c1 (configuration not stated) | 20% | 8% | nt
CCOC(=O)C1CCN(C(c2ccc(OCC)cc2)c2c(O)cc(C)n(CCOC)c2=O)CC1 (configuration not stated) | -5% | 10µM* | nt
CCc1[nH]c(=O)[nH]c1C(C)S(=O)(=O)c1ccc(C)cc1 (configuration not stated) | -2% | 0.28µM* | -1%
COC(=O)c1ccccc1NC(=O)Cn1c(=O)n(-c2ccc(C)cc2)c(=O)c2ccccc21 | 6% | -1% | nt
COc1cccc(-n2c(SCC(=O)N3CCc4ccccc43)nc3c([nH]c4ccccc43)c2=O)c1 | 8% | -2% | nt
Cc1nc(NC(=O)COC(=O)/C=C/c2ccco2)c(Cl)cc1Cl | 1% | 8.9µM* | -34%
Cc1ccc(S(=O)(=O)NC(=O)Nc2ccc(N(C)C)cc2)cc1 | -14% | 50µM* | -42%
O=[n+]1c2c(n([O-])c3cc(Cl)ccc31)CCCC2 | -1% | -25% | -23%
COc1ccc(-c2nc(CS(=O)CC(=O)N3CCCC3)c(C)o2)cc1 (configuration not stated) | ? | 7.1µM* | 2%
CCOc1ccc(C2C(=O)N(C3CCCCCC3)CC(=O)N2CCc2ccc(Cl)cc2)cc1OC (configuration not stated) | 7% | 2% | nt
Cc1ccc(-n2nc(C(=O)N(C)c3ccccc3Cl)c3c4ccccc4n(C)c3c2=O)cc1 | 1% | 3% | nt
Cc1ccccc1-c1nc(CS(=O)CC(=O)NC2CCCCC2)c(C)o1 (configuration not stated) | 7% | 40µM* | 93%
Cc1ccc(C)c(CN2C(=O)c3ccccc3S(=O)(=O)c3ccc(C(=O)N4CCN(c5ccccc5)CC4)cc32)c1 | -12% | -6% | nt
CCCCCn1c(-c2ccc(OC)c(OC)c2)nc2ccccc21 | 8% | 0% | nt
CCOC(=O)c1c(C)oc2c1c(C(c1cccnc1)N1CCN(C)CC1)c(O)c1ccccc12 (configuration not stated) | ? | 0.56µM* | -10%
Cc1ccc(NC(=O)COC(=O)CCC(=O)c2cccs2)cc1 | -9% | -7% | -16%
COc1ccc(C(=O)Nc2ccccc2)cc1NC(=O)c1ccc([N+](=O)[O-])cc1 | -9% | 2% | 18µM*
S=c1[nH]nc(-c2cc(-c3ccco3)[nH]n2)n1-c1ccccc1Cl | -6% | 40µM* | -38%
Cc1nnc(N2C(=O)c3oc4ccccc4c(=O)c3C2c2ccc(Cl)cc2)s1 (configuration not stated) | 0% | 5% | nt
Cc1ccc(C)n1-c1sccc1C(=O)O | -8% | 40µM* | -25%
SMILES | AmpC detergent | Sm TGR block | AmpC inh no detg
COc1ccc(Cl)cc1NC(=S)Nc1cccnc1 | 1% | 13µM* | -10%[2.29 µM]
NS(=O)(=O)c1ccc(NC(=S)Nc2ccc(S(=O)(=O)N3CCCC3)cc2)cc1 | -9% | 25µM* | -24%
COc1ccc(NC(=O)C2(c3cccs3)CCOCC2)cc1Cl | 4% | 3% | nt
CCCN1CCN(CC2=C(C(=O)OCC)C(c3ccc(Cl)cc3)NC(=O)N2)CC1 (configuration not stated) | 3% | 2% | nt
COc1ccc(Cc2n[nH]c(=S)o2)cc1 | 1% | 35µM* | 44%
CNC(=O)c1c(NC(=O)c2cc(=O)c3cc(C)c(C)cc3o2)sc2c1CCCC2 | -2% | 5% | nt
COc1ccc(NC(=O)C(=O)c2cc(C)n(-c3ccc(C)cc3)c2C)cc1Cl | 6% | -6% | nt
Cc1c(Cl)cccc1N=Cc1ccc([N+](=O)[O-])s1 | -2% | 40µM* | -24%
COC(=O)C1=C(C)OC(N)=C(C#N)C1c1ccccc1 (configuration not stated) | -4% | -3% | -18%
CCCCSCCCNC(=O)c1c[nH]c2ccc(S(=O)(=O)Nc3cccc(OC)c3)cc2c1=O | 6% | 7% | nt
OC(C#CCN1CCOCC1)c1cccs1 (configuration not stated) | 10% | 28µM* | 2%
N#CC1=C(S)N(c2ccccc2)C(c2ccc(-c3cc(Cl)ccc3Cl)o2)NC1=O (configuration not stated) | -15% | -6% | -54%
Fc1cccc(C[n+]2csc3ccccc32)c1 | -15% | -32% | 1%
C=CCN=C1N[C@@H](c2ccc(Br)cc2)C(C(=O)OC)=C(C)N1Cc1ccccc1 | ? | -11% | 77%
